In PubChem BioAssay (NCI):
Several values for one entry are separate records, joined by “and”; a condition that tells them apart may be missing. Equal entries are not always repeated. Compounds without any hit were thinned out: in the full panel of roughly 83,000, 20% have a hit.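 Results are percent growth after 48 hours of single-concentration exposure. 100 means growth as in untreated cells, lower positive values show inhibition; negative values down to -100 show cell death.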 Activity calls are given as the source filed them. How the source made its calls: active means growth percent below 10; inactive means the rest.

Legend:
Assay in all cases: NCI-60 one-dose screen, 48 h (100 = growth as untreated, 0 = no growth, -100 = all killed)
Conditions in all cases: 10 µM unless noted
NCI-H23 lung = tested on: NCI-H23 lung
NCI-H226 lung = tested on: NCI-H226 lung
NCI-H322M lung = tested on: NCI-H322M lung
HOP-62 NSCLC = tested on: HOP-62 NSCLC
NCI-H460 lung = tested on: NCI-H460 lung
HOP-92 NSCLC = tested on: HOP-92 NSCLC
NCI-H522 lung = tested on: NCI-H522 lung
A549/ATCC NSCLC = tested on: A549/ATCC NSCLC
786-0 renal = tested on: 786-0 renal
COLO 205 colon = tested on: COLO 205 colon
DU-145 prostate = tested on: DU-145 prostate
K-562 leukemia = tested on: K-562 leukemia
MALME-3M melanoma = tested on: MALME-3M melanoma
MDA-MB-231 breast = tested on: MDA-MB-231 breast
RXF 393 renal = tested on: RXF 393 renal
SF-268 CNS = tested on: SF-268 CNS
SF-295 CNS = tested on: SF-295 CNS
SF-539 CNS = tested on: SF-539 CNS
UACC-257 melanoma = tested on: UACC-257 melanoma
M14 melanoma = tested on: M14 melanoma

Row | SMILES | growth (NCI-H23 lung) | growth (NCI-H226 lung) | growth (NCI-H322M lung) | growth (HOP-62 NSCLC) | growth (NCI-H460 lung) | growth (HOP-92 NSCLC) | growth (NCI-H522 lung) | growth (A549/ATCC NSCLC) | growth (786-0 renal) | growth (COLO 205 colon) | growth (DU-145 prostate) | growth (K-562 leukemia) | growth (MALME-3M melanoma) | growth (MDA-MB-231 breast) | growth (RXF 393 renal) | growth (SF-268 CNS) | growth (SF-295 CNS) | growth (SF-539 CNS) | growth (UACC-257 melanoma) | growth (M14 melanoma)
1 | CN(Cc1ccccc1)c1nc(Cl)c(C2CC(c3ccc4c(c3)OCO4)=NN2c2cc(Cl)cc(Cl)c2)s1 (stereo not given) | 96.2% (inactive) | 102% (inactive) | 99.9% (inactive) | 89.2% (inactive) | 103% (inactive) | 99% (inactive) | 94.2% (inactive) | 90.7% (inactive) | 90% (inactive) | 93.6% (inactive) | 101% (inactive) | 90.2% (inactive) | 95% (inactive) | 101% (inactive) | 109% (inactive) | 94.8% (inactive) | 93.8% (inactive) | 103% (inactive) | 106% (inactive) | 99.5% (inactive)
2 | COc1ccc(C(=O)N/N=C/c2ccc(O)cc2O)cc1Nc1ccnc(C(F)(F)F)c1 | 32.1% (inactive) | 45% (inactive) | 30.9% (inactive) | 11.8% (inactive) | 24.7% (inactive) | 51.8% (inactive) | 36.2% (inactive) | 53.3% (inactive) | 3.75% (active) | 37.1% (inactive) | 48.1% (inactive) | 26.6% (inactive) | 9.52% (active) | 51.6% (inactive) | 49% (inactive) | 49.9% (inactive) | 22.7% (inactive) | 10.3% (inactive) | 33.1% (inactive) | 2.43% (active)
3 | O=[N+]([O-])c1ccc(S(=O)Cc2ccccc2)c([N+](=O)[O-])c1 (stereo not given) | 71.8% (inactive) and 82.7% (inactive) | 24.9% (inactive) | 99.5% (inactive) | 109% (inactive) and 47.2% (inactive) | 99.8% (inactive) and 103% (inactive) | 56.6% (inactive) and 7.51% (active) | -98.3% (active) and -79% (active) | 83.2% (inactive) and 40.6% (inactive) | 84.2% (inactive) and 51.2% (inactive) | -98.2% (active) and -92.3% (active) | 79.3% (inactive) and 70.5% (inactive) | 25.9% (inactive) | -61.7% (active) and -33.4% (active) | 74.6% (inactive) and 82.1% (inactive) | -36.6% (active) and -28.2% (active) | 86.6% (inactive) and 88.5% (inactive) | 95.9% (inactive) | 90.7% (inactive) and 46.3% (inactive) | 37% (inactive) and 69.3% (inactive) | 55.8% (inactive) and 31.7% (inactive)
4 | CC(Sc1ccccc1)C(=O)O (stereo not given) | 96% (inactive) | 99.3% (inactive) | 109% (inactive) | 83.4% (inactive) | 111% (inactive) | 97% (inactive) | 102% (inactive) | 99.3% (inactive) | 118% (inactive) | 143% (inactive) | 107% (inactive) | 152% (inactive) | 67.5% (inactive) | 93.2% (inactive) | 94.2% (inactive) | 105% (inactive) | 91.8% (inactive) | 103% (inactive) | 103% (inactive) | 95.2% (inactive)
5 | CCOC(=O)CC1CSC(c2cccc(Cl)c2)=N1 (stereo not given) | 94.6% (inactive) | 113% (inactive) | 93.3% (inactive) | 111% (inactive) | 108% (inactive) | 119% (inactive) | 101% (inactive) | 95.3% (inactive) | 84.8% (inactive) | 120% (inactive) | 111% (inactive) | 92.9% (inactive) | 108% (inactive) | 105% (inactive) | 106% (inactive) | 101% (inactive) | 102% (inactive) | 114% (inactive) | 99.1% (inactive) | 101% (inactive)
6 | Cc1[nH]c(C(=O)Nc2nc3ccc(NC(=O)CCN)cc3s2)c(Cl)c1Cl | 37.4% (inactive) | 86.7% (inactive) | 94% (inactive) | 74.6% (inactive) | 42.6% (inactive) | 73.9% (inactive) | 85.5% (inactive) | 95.8% (inactive) | 92.1% (inactive) | 104% (inactive) | 48.4% (inactive) | 6.04% (active) | 53.8% (inactive) | 51% (inactive) | 81.9% (inactive) | 56.2% (inactive) | 95.7% (inactive) | 52.1% (inactive) | 96.8% (inactive) | 44.1% (inactive)
7 | CC(=NCc1ccccc1)c1ccc(O)cc1O | 97.5% (inactive) | 101% (inactive) | 103% (inactive) | 101% (inactive) | 107% (inactive) | 76.2% (inactive) | 111% (inactive) | 100% (inactive) | 105% (inactive) | 105% (inactive) | 112% (inactive) | 96.6% (inactive) | 93.8% (inactive) | 96.9% (inactive) | 122% (inactive) | 101% (inactive) | 123% (inactive) | 97.8% (inactive) | 88.1% (inactive) | 104% (inactive)
